Measured values from PubChem BioAssay AID2384 (Southern Research Specialized Biocontainment Screening …, 2010).
Screen size: about 2,300 compounds; about 1,100 (48%) were called active. The rule behind the calls is not given here. The set was probably picked from earlier hits. The list shows a part of the results. Measured potencies and affinities stand elsewhere.

assay: S. typhi counter-screen signal inhibition – fluorescence, 4 h, counter-screen for PhoP regulon inhibitor project, dose response (AID 2384); conditions: S. typhi GFP reporter counter-screen; series mostly up to 150 µM; inhibition: at the top concentration

SMILES	inhibition
O=C(c1cc2c(s1)-c1ccccc1S(=O)(=O)C2)N1CCN(Cc2ccccc2)CC1	0.12% (inactive)
CN1CCN(c2ccccc2NC(=O)c2sc3ccccc3c2Cl)CC1	-21.8% (inactive)
Cc1cc(C=O)c(O)cc1O	36.2% (inactive)
O=C(NCc1ccccc1)c1ccc(CNc2c(N3CCCC3)c(=O)c2=O)cc1	-5.91% (inactive)
COc1ccc(NC(=O)Cn2c(=O)oc3cc(S(=O)(=O)N4CCCC4)ccc32)c(OC)c1	-15.4% (inactive)
CCOC(=O)c1cnn2c1[nH]c(=O)c1ccccc12	-7.64% (inactive)
NC1=NC2(CCCCC2)n2c(nc3ccccc32)N1	34.6% (inactive)
NC1=NC(c2cccc(O)c2)n2c(nc3ccccc32)N1 (stereo not given)	-22.2% (inactive)
NC(=O)c1cc(S(=O)(=O)Nc2cccc(F)c2)co1	7.62% (inactive)
COC(=O)c1cc2nc(-c3ccccc3)cc(C)n2n1	1.02% (inactive)
CNc1ccc(SC#N)cc1	2.34% (inactive)
CCOC(=O)Cc1nn(C)c(=O)c2ccccc12	-3.49% (inactive)
O=S1(=O)CC=C(CSc2nc3ccccc3[nH]2)C1	-15.2% (inactive)
CC(=O)N1CSCC1C(=O)N1CCN(c2ccc(N3CCOCC3)nn2)CC1 (stereo not given)	-16.5% (inactive)
CCOC(=O)C(NC(C)=O)(Nc1cccc(F)c1)C(F)(F)F (stereo not given)	-29.5% (inactive)
O=C(NC1(C(F)(F)F)C(=O)Nc2c1c(=O)[nH]c(=O)n2-c1ccccc1)c1ccncc1 (stereo not given)	-4% (inactive)
C=CCn1c(C)c(C(C)=O)c(N2CCCC2)nc1=S	11.6% (inactive)
NC(=O)CN1N=C(c2cc(Cl)sc2Cl)CSC1=O	14.5% (inactive)
COCCN1CC(=O)N2C(c3cccc(OC)c3)c3[nH]c4ccccc4c3C[C@H]2C1=O (stereo not given in full)	-10.6% (inactive)
N=c1c(C(=O)NCC2CCCO2)cc2c(=O)n3ccccc3nc2n1Cc1ccc(Cl)cc1 (stereo not given)	24.5% (inactive)
COc1ccc(C)cc1NC(=O)C1CCN(S(=O)(=O)c2c(C)noc2C)CC1	8.55% (inactive)
CCOc1ccccc1-c1cc(-c2ccccc2)nc2c1c(=O)n(C)c(=O)n2C	2.64% (inactive)
COc1cccc(C(c2c(C)[nH]n(-c3ccccc3)c2=O)c2c(C)[nH]n(-c3ccccc3)c2=O)c1O	14.5% (inactive)
O=C(NCc1ccco1)C1CCN(C(=O)c2cc3sccc3n2Cc2ccc(Cl)cc2)CC1	4.77% (inactive)
Nc1nc(SCC(=O)N2CCCC2)[nH]c(=O)c1NC(=O)c1cccs1	17.8% (inactive)
Clc1ccc(OCc2nc(-c3ccc(Br)o3)no2)cc1	-18.3% (inactive)
CCOc1ccc(-c2ccc(SCC(=O)N3CCOCC3)nn2)cc1	-7.13% (inactive)
NC(=O)c1ccc[n+]([C@H]2O[C@@H](COP(=O)([O-])OP(=O)(O)OC[C@H]3O[C@@H](n4cnc5c(N)ncnc54)[C@H](O)[C@@H]3O)[C@H](O)[C@@H]2O)c1	-10.8% (inactive)

SMILES	inhibition
CN1CCCN(C(=O)COc2ccc(F)cc2Cl)CC1	0.57% (inactive)
Cc1cc(NC(=O)COC(=O)c2cccc(S(=O)(=O)N(C)C3CCCCC3)c2)no1	-11.6% (inactive)
COC(=O)c1sccc1NC(=S)NCc1ccc(Cl)cc1	33.3% (inactive)
COC(=O)CNc1n[nH]c(=S)[nH]c1=O	26.9% (inactive)
C/[N+]([O-])=C1\Cc2ccccc2C1=O	-21.2% (inactive)
NC1=C(Br)C(=O)c2ccccc2C1=O	22.2% (inactive)
Clc1ccc2c(NCc3ccccn3)ccnc2c1	-0.79% (inactive)
O=C(NCc1cccs1)C(=O)NCC(c1ccco1)N1CCN(c2ccc(F)cc2)CC1 (stereo not given)	1.68% (inactive)
CCC(=O)N1CCc2cc(S(=O)(=O)NCCCN3CCN(Cc4ccccc4)CC3)ccc21	-9.6% (inactive)
COc1ccc(NC(=O)C(Cc2ccccc2)n2cccc2)cc1 (stereo not given)	9.62% (inactive)
CC(C)NC(=O)c1cc(-c2ccc(Br)cc2)on1	10.1% (inactive)
CC(=O)NCc1ccc(C(=O)CCl)cc1	18.7% (inactive)
Cc1c(C)n(C)c2ccc(C(=O)NCc3cccs3)cc12	-3.78% (inactive)
O=C(NCCCN1CCOCC1)C(C(=O)c1ccccc1)n1ccccc1=O (stereo not given)	2.1% (inactive)
COc1ccc(Cl)cc1NC(=O)CCN1CCOCC1	13.3% (inactive)
CCCC1(c2ccccc2)NC(=O)N(CC(=O)Nc2cc(S(=O)(=O)N3CCOCC3)ccc2Cl)C1=O (stereo not given)	-4.71% (inactive)
COc1ccc(C(=O)C2CCN(CC(=O)Nc3cc(C)cc(C)c3)CC2)cc1	26.4% (inactive)
COCCNC(=O)c1cccc(OC2CCN(Cc3ccccc3C)CC2)c1	-4.82% (inactive)
Cc1ccc(C)c(NC(=O)CSc2nnc([C@@H](N)Cc3c[nH]c4ccccc34)o2)c1	33.6% (inactive)
O=C(O)c1ccc(CSc2nnnn2C2CCCCC2)cc1	-28% (inactive)
COCCNC(=O)CN(C(=O)CCC(=O)Nc1ccccn1)c1ccc(F)c(Cl)c1	1.46% (inactive)
COCCN1C(=O)C(=O)/C(=C(/O)c2cccc(OC)c2)C1c1ccncc1 (stereo not given)	4.45% (inactive)
Cc1ccc(CCN2C(=O)CCC2(C)C(=O)NC2CCCC2)cc1 (stereo not given)	2.68% (inactive)
FC(F)(F)c1ccccc1NC1=NCCC1	7.38% (inactive)
CCN(CC)CC#CC(C)OCOCC#CCOC (stereo not given)	-8.61% (inactive)
Cc1ccc2[nH]cc(CCNC(=O)c3cccnc3)c2c1	-28.4% (inactive)
Cc1cc(C)cc(CSc2nnc(C)c(=O)[nH]2)c1	30.6% (inactive)
